Values joined by “and” are separate entries in the source; they are usually repeats but may differ in a detail not shown here. Equal entries are not always repeated. Inconclusive results are not listed. A call without a number means that no potency is given here. Active and inactive are the calls of the source. The call rests on the fitted dose curve; in most records, active means well fitted curve in the direction sought with a large enough effect; inconclusive means small, poorly fitted or top-dose-only effect, or another doubt; inactive means no such curve, though single readings can be large; an effect the other way counts as inactive or inconclusive.

One assay is described as follows: qHTS of pediatric cancer cell lines to identify multiple opportunities for drug repurposing: Primary screen for U-2 OS cells (AID 1347096). Further: nearly all actives have a fitted effect of over 50% in size. To be noted: U-2 OS viability, CellTiter-Glo luminescence, 48 h; series mostly up to 46 µM. In short, it runs like this: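 Cells (500-1,000/well) rested 5 h, then received compounds for 48 h; metabolically active cells were measured by CellTiter-Glo luminescence. Final concentrations spanned up to 46 µM (MIPE, 11-point) or 0.59 nM-46 µM (NPC, 8-point) in primary screens, 11-point in follow-ups.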
For orientation: In qHTS, concentration-response curves come from the screen itself.
Take `OCc1ccc(-c2nn(Cc3ccccc3)c3ccccc23)o1`: the Potency result is “inactive”.
Same read-out and setting: for `CCC(=O)O[C@]1(C(=O)SCF)[C@H](C)C[C@H]2[C@@H]3C[C@H](F)C4=CC(=O)C=C[C@]4(C)[C@@]3(F)[C@@H](O)C[C@@]21C` the value was “inactive”.
For `NC(=O)c1cccnc1`, the Potency entry was “inactive”.
Still for that read-out and setting: the value for `Cc1nnc(NS(=O)(=O)c2ccc(N)cc2)s1` was “inactive”; that for `N=C(N)c1ccc(OCCCCCOc2ccc(C(=N)N)cc2)cc1` was “inactive”.
Still for that read-out and setting: the value for `Cc1c(-c2ccc(O)cc2)n(Cc2ccc(OCCN3CCCCCC3)cc2)c2ccc(O)cc12` was “inactive”.
Still for that read-out and setting: for `COc1ccc2cc3[n+](cc2c1OC)CCc1cc2c(cc1-3)OCO2` the value was “inactive”.
On to `CCC(C)(C)c1ccc(CC(C)CN2C[C@@H](C)O[C@@H](C)C2)cc1` (stereo partly specified), for which the Potency result was “inactive”.
The same measure, in the same setting: for `CNCC[C@H](Oc1cccc2ccccc12)c1cccs1` the value was “inactive”; for `CC(=O)[C@H]1CC[C@H]2[C@@H]3CCC4=CC(=O)CC[C@]4(C)[C@H]3CC[C@]12C`, “inactive”; for `O=S(=O)(c1cccc2cnccc12)N1CCCNCC1`, “inactive”.
Same read-out and setting: the value for `CCOC(=O)[C@H](CCc1ccccc1)N[C@H]1CCc2ccccc2N(CC(=O)O)C1=O` was “inactive”; that for `COc1cc2c(Nc3ccc(Br)cc3F)ncnc2cc1OCC1CCN(C)CC1` was “inactive”.
Still for that read-out and setting: the value for `CNS(=O)(=O)CCc1ccc2[nH]cc(C3CCN(C)CC3)c2c1` was “inactive”; that for `C[C@@H](NCCCc1cccc(C(F)(F)F)c1)c1cccc2ccccc12` was “inactive”; that for `CCOC(=O)c1ccc(C#Cc2ccc3c(c2)C(C)(C)CCS3)nc1` was “inactive”.
As to `S=P(N1CC1)(N1CC1)N1CC1`, the Potency result is “inactive”.
Still for that read-out and setting: for `NC(=O)c1ccc2[nH]ccc2c1` the value was “inactive”.
Take `CC(C)(C)NC(=O)[C@H]1CC[C@H]2[C@@H]3CC[C@H]4NC(=O)C=C[C@]4(C)[C@H]3CC[C@]12C`: the Potency entry is “inactive”.
Still for that read-out and setting: for `CN(Cc1cc(Br)cc(Br)c1N)C1CCCCC1` the value was “inactive”.
Still for that read-out and setting: the value for `Cc1cccc(N(C)C(=S)Oc2ccc3ccccc3c2)c1` was “inactive”.
Same read-out and setting: the value for `CC(C)Cn1cnc2c(N)nc3ccccc3c21` was “inactive”.

A further assay in a line: qHTS of pediatric cancer cell lines to identify multiple opportunities for drug repurposing: Primary screen for Saos-2 cells (AID 1347097). Further: nearly all actives have a fitted effect of over 40% in size. Further: potency means the concentration at half of the fitted maximal effect. As to conditions: Saos-2 viability, CellTiter-Glo ATP luminescence, 48 h; series mostly up to 46 µM. In short, it runs like this:
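Phenotypic viability qHTS, 48 h compound exposure, CellTiter-Glo luminescence read-out; multi-concentration dosing so that potency and efficacy derive directly from the primary screen's curves.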
Take `CC(=O)Oc1ccccc1C(=O)Nc1ncc([N+](=O)[O-])s1`: the Potency is 27 µM (active).
Same read-out and setting: for `COc1cc2nc(N3CCCN(C)CC3)nc(NC3CCN(Cc4ccccc4)CC3)c2cc1OC` the value was 7.43 µM (active); for `Cc1nnc(NS(=O)(=O)c2ccc(N)cc2)s1`, “inactive”; for `COC(=O)Nc1nc2ccc(S(=O)c3ccccc3)cc2[nH]1` (stereo unspecified), 8.33 µM (active).
`CCCCc1oc2ccc(NS(C)(=O)=O)cc2c1C(=O)c1ccc(OCCCN(CCCC)CCCC)cc1`: the Potency was 18.7 µM (active) and 23.7 µM (active).
With `O[C@@H](CNC[C@H](O)[C@H]1CCc2cc(F)ccc2O1)[C@@H]1CCc2cc(F)ccc2O1`, the Potency was 26.4 µM (active).
The same measure, in the same setting: for `CN(C)c1ccc(C(=C2C=CC(=[N+](C)C)C=C2)c2ccc(N(C)C)cc2)cc1` the value was 2.11 µM (active) and 418 nM (active).
With `Oc1c(Cl)cc(Cl)c2cccnc12`, the Potency is 16.6 µM (active).
On to `COc1cc2c(Nc3ccc(Br)cc3F)ncnc2cc1OCC1CCN(C)CC1`, for which the Potency entry was “inactive”.
Consider `CNS(=O)(=O)CCc1ccc2[nH]cc(C3CCN(C)CC3)c2c1`, for which the Potency result is “inactive”.
The same measure, in the same setting: for `Cc1ccc(S(=O)(=O)N[C@@H](Cc2ccccc2)C(=O)CCl)cc1` the value was 9.35 µM (active); for `COC(=O)Nc1nc2ccc(C(=O)c3ccccc3)cc2[nH]1`, 66.8 nM (active) and 662 nM (active); for `Nc1nc(F)nc2c1ncn2[C@@H]1O[C@H](CO)[C@@H](O)[C@@H]1O`, 150 nM (active) and 935 nM (active).
Same read-out and setting: for `CC(C)(C)NC(=O)[C@H]1CC[C@H]2[C@@H]3CC[C@H]4NC(=O)C=C[C@]4(C)[C@H]3CC[C@]12C` the value was 14.8 µM (active).

The values are drawn from PubChem BioAssay (NCATS).
